This is an account of results in PubChem BioAssay.

A number with no mark means an inactive call. Activity calls are given as the source filed them.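 How the source made its calls: active means normalized viability below 100% at a tested concentration; inactive means the rest.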

This assay in a line: drug combination growth inhibition, ovarian cancer – cell-based, oncology-focused library, rucaparib conditional, profiling panel (AID 1508598). The note with it: patient-derived ovarian cancer cells, CellTiter-Glo viability, 144 h; at 0.313 µM; OCI-P5x cells; without rucaparib; active compounds read low.
In the case of `N[C@@H]1CCCN(c2c(/C=C3\SC(=O)NC3=O)cccc2-c2ccccc2)C1`, the viability was 106%.
The result for `C[C@@H]1C[C@H]2[C@@H]3CCC4=CC(=O)C=C[C@]4(C)[C@]3(F)[C@H](O)C[C@]2(C)[C@]1(O)C(=O)CO` reads 108%; that for `Cc1cc2c(C(=O)NC[C@H](C)c3ccccc3)c(O)c(O)cc2c(O)c1-c1c(C)cc2c(C(=O)NC[C@H](C)c3ccccc3)c(O)c(O)cc2c1O`, 93.3% (active); that for `Nc1nc(F)nc2c1ncn2[C@H]1O[C@H](CO)[C@@H](O)[C@@H]1O`, 112%.
Regarding `COc1cccc2c1C(=O)c1c(O)c3c(c(O)c1C2=O)C[C@@](O)(C(=O)CO)C[C@H]3O[C@H]1C[C@H](N)[C@@H](O)[C@H](C)O1`, the viability was 15.5% (active).
For the compound `C=C1/C(=C/C=C2\CCC[C@@]3(C)[C@H]2CC[C@H]3[C@H](C)/C=C/[C@@H](C)C(C)C)C[C@H](O)C[C@@H]1O`, the viability is 104%.
Regarding `CO[C@H]1C[C@H]2CC[C@@H](C)[C@@](O)(O2)C(=O)C(=O)N2CCCC[C@H]2C(=O)O[C@H]([C@H](C)C[C@@H]2CC[C@H](OP(C)(C)=O)[C@H](OC)C2)CC(=O)[C@H](C)/C=C(\C)[C@@H](O)[C@@H](OC)C(=O)[C@H](C)C[C@H](C)/C=C/C=C/C=C/1C`, the viability is 60.4% (active).
Regarding `C=CCNC1=C2C[C@@H](C)C[C@H](OC)[C@H](O)[C@@H](C)/C=C(\C)[C@H](OC(N)=O)[C@@H](OC)/C=C\C=C(\C)C(=O)NC(=CC1=O)C2=O`, the viability was 8.71% (active).
Regarding `CC[C@]1(O)C[C@@H]2CN(CCc3c([nH]c4ccccc34)[C@@](C(=O)OC)(c3cc4c(cc3OC)N(C=O)[C@@H]3C45CCN4CC=C[C@](CC)([C@H]45)[C@H](OC(C)=O)[C@]3(O)C(=O)OC)C2)C1` (some centres undefined), the viability was 16.7% (active).
